“And” between values parts separate entries of the source, which are not always exact repeats. Equal entries are not always repeated. About 4,500 (2.2%) of roughly 200,000 compounds were called active. Another 12% or so got no clear call; they are omitted. The sample as a whole holds a higher share of actives than the screen did. Some structures have more than one record in an assay (separate samples or runs), and their calls can disagree. A number with no mark means an inactive call. The call rests on the fitted dose curve; in most records, active means well fitted inhibition curve with a large enough effect; inconclusive means small, poorly fitted or top-dose-only effect, or effect the other way; inactive means flat fitted curve, though single readings scatter.
Biological target: Cruzipain (Trypanosoma cruzi) (UniProt P25779)
Sequence (P25779 123-467 limits assumed): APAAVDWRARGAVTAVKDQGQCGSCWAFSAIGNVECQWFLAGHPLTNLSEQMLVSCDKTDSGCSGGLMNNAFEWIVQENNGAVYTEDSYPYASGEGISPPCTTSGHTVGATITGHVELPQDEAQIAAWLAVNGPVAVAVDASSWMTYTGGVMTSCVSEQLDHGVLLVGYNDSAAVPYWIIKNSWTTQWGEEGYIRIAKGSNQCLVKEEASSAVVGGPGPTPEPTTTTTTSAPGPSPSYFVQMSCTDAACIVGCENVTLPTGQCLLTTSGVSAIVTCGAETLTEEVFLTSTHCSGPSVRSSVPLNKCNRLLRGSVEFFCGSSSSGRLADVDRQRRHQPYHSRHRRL
Assay: qHTS Assay for Promiscuous and Specific Inhibitors of Cruzain (without detergent); further: nearly all actives have a fitted effect of over 40% in size
Conditions: purified cruzain, Z-FR-AMC fluorescence, no detergent
Procedure: Cruzain is a cysteine protease from the tropical parasite Trypanosoma cruzi. Dual qHTS experiment was performed against the NCGC compound collection in order to 1) identify novel inhibitors of the enzyme and 2) profile the compound collection for promiscuous inhibitors operating via colloidal aggregation (by performing detergent-free and detergent-containing comparison screens). Cruzain was assayed by the use of fluorogenic coumarin-based substrate Z-FR-AMC: proteolytic cleavage releases AMC, whose fluorescence is measured at 360 nm excitation and 450 nm emission. Purified cruzain was supplied by the labs of Prof. James McKerrow and Brian Shoichet, UC San Francisco.
This assay had 0.00005% Triton X-100 concentration. See also releated assay "qHTS Assay for Promiscuous and Specific Inhibitors of Cruzain (with detergent)" with 0.01% Triton X-100.
See following references for additional details:
Assay Provider: Shoichet, Brian; University of California, San Fancisco
Screening Center PI: Austin, C.P.
Screening Center: NIH Chemical Genomics Center [NCGC]
Buffer: 100 mM Sodium Acetate, pH 5.5, 5 mM DTT, Triton X-100 concentration: 0.01%.
Buffer in columns 3 and 4 as negative control (no enzyme).
Substrate solution: 2 uM final concentration of Z-FR-AMC (catalog number I-1160, Bachem) dispensed throughout the plate.
Enzyme: 1.5 nM Cruzain final concentration in columns 1, 2, 5-48. Column 1 is neutral (100% activity). Column 2 contained titration of covalent inhibitor K11777, starting concentration 1 mM, then 1:2 dilution in duplicate).
Three uL of enzyme or buffer were dispensed to 1536-well Greiner black solid bottom plates. Compounds and controls (23 nL) were transferred via Kalypsys PinTool. The plates were incubated for 15 min at room temperature, and then 1 uL of substrate solution was added to start the reaction. The plates were immediately transferred to and read 4 times every 30 seconds for 2 min on ViewLux High-throughput CCD imager (Perkin-Elmer) using 360 nm excitation and 450 nm emission fluorescence protocol. The fluorescence intensity difference between the third and the first time points (time lapse of 60 seconds) was used to compute reaction progress.
Potency means the concentration at half of the fitted maximal effect.

SMILES	max response, negative = inhibition	Potency
Cc1noc(C)c1S(=O)(=O)N(CC(=O)Nc1ccc2c(c1)OCCO2)c1ccc(C(C)C)cc1	0.199%	
O=C(CSc1nccn1C1CCCC1)Nc1cc(C(F)(F)F)ccc1Cl	9.92%	
CCCc1cc(=O)[nH]c(SCC(=O)c2cc(C)n(CCC)c2C)n1	-4.28%	
Cc1ccc(-c2cc(C(=O)N/N=C/C=C/c3ccco3)c3ccccc3n2)cc1C		25.1 µM (active)
CCOC(=O)c1c(NC(=S)Nc2ccccc2C)sc2c1CCC2	-25.8%	
Cc1nn(C)c2c1c(C(F)(F)F)cc(=O)n2C(C)C(=O)NCc1ccc(Cl)cc1 (configuration not stated)	-3.11%	
COc1ccc(C2Sc3ccccc3NC3=C2C(=O)c2ccccc23)c(OC)c1OC (configuration not stated)	-2.6%	
Cc1nn(CC(=O)O)c(=O)c2cc3cc(F)ccc3n12	-12.5%	
CC(C)(C)c1ccc(C(=O)NCC(=O)OCN2C(=O)c3ccccc3C2=O)cc1	8.73%	
Cc1cnc(C(=O)OCC(=O)Nc2ccc(Cl)cc2Cl)cn1	-17.8%	
O=C1OC(/C=C/c2ccccc2)=NC/1=C/c1ccco1		3.16 µM (active)
O=C(Nc1ccc(O)c(-c2nc3ccccc3o2)c1)c1ccc(-c2cccc(Cl)c2)o1	1.11%	
CC(C)c1cc(C(N)=O)c(NC(=O)c2cccc(COc3ccc(Br)cc3)c2)s1		5.01 µM (active)
Cc1ccc(-n2c(SCC(=O)c3ccccc3)nc3c([nH]c4ccccc43)c2=O)cc1	-13.1%	
COc1ccc(-n2c(=O)c3ccccc3n(Cc3ccccc3Cl)c2=O)cc1	6.51%	
Cc1ccc2nc(NC(=O)c3nc(SCc4ccccc4F)ncc3Cl)sc2c1	16.1%	
CCOc1ccccc1NC(=O)Cn1nnc(C(=O)Nc2ccc(C)c(C)c2)c1N	0.467%	
N/C(=N\c1nc2ccccc2o1)NC(=O)C(Cc1ccccc1)N1C(=O)c2ccccc2C1=O (configuration not stated)		25.1 µM (active)
O=C(CC1C(=O)N(c2ccccc2)C(=O)N1CCc1cccs1)Nc1ccc(F)cc1 (configuration not stated)	2.56%	
N#CCSc1nc2ccccc2c(=O)n1-c1ccccc1	3.22%	
CCc1c(C)sc(NC(=O)C2c3ccccc3Oc3ccccc32)c1C(=O)OC(C)C	-24.3%	
O=C1OCCN1C(=O)[C@H]1[C@H](c2ccc(Cl)cc2)C(c2cccc(Cl)c2)=NN1c1ccc(Br)cc1		8.91 µM (active)

SMILES	max response, negative = inhibition	Potency
CCOc1ccc(C(=O)c2cn(Cc3ccc(F)cc3)c3ccc(F)cc3c2=O)cc1	3.78%	
CCC(=O)N1CCc2cc(Br)cc(S(=O)(=O)NCc3ccc(Cl)cc3)c21	5.32%	
CC(C)c1ccc2c(c1)c(SC(C)(C)C)c(CC(C)(C)C(=O)O)n2Cc1ccc(Cl)cc1	1.55%	7.94 µM (active)
Cc1nn(-c2ccc(N3CCCCC3)nn2)c(C)c1CCC(=O)NCc1ccccc1F	-5.41%	
COC(=O)CSc1nc(C2CC2)nc2ccccc12	-5.14%	
CCOC(=O)N1CCN(Cc2oc(CO)cc(=O)c2O)CC1		1.58 µM (active)
Cc1ccc(NS(=O)(=O)c2ccc3c(c2)CC(=O)N3)cc1Cl		15.8 µM (active)
O=C(CN1C(=O)/C(=C\c2ccccc2F)SC1=S)Nc1nc2ccccc2s1		7.94 µM (active)
COc1cccc(Cn2c(SCc3ccc(C(=O)N4CCCCC4)cc3)nc3ccncc32)c1	12.2%	
CCOc1cccc(C(=O)Nc2nnc(S(=O)(=O)N(C)c3ccc(C)cc3)s2)c1	-15.4%	
COc1ccc([N+](=O)[O-])cc1C1NN=C(c2cccc3ccccc23)S1 (configuration not stated)		7.94 µM (active)
CCc1ccc(Oc2coc3cc(OC(=O)c4cc5ccccc5oc4=O)ccc3c2=O)cc1		3.98 µM (active)
CO/N=C(/CS(=O)(=O)c1ccc(Br)cc1)c1ccc(OC)cc1	0.45%	
Cc1ccccc1-c1nc(SCC(=O)N(C)c2ccccc2)c2c(=O)n(C)c(=O)n(C)c2n1	8.08%	
Nc1ncc(S(=O)(=O)Nc2ccc(OC(F)(F)F)cc2)cn1	-3.7%	
CC(C)CN(C(=O)c1cccc(S(=O)(=O)N2CCCCC2)c1)C1CCS(=O)(=O)C1 (configuration not stated)	5.95%	
O=C(Cc1ccc(Cl)cc1)NCC(c1cccs1)S(=O)(=O)c1ccc(Cl)cc1 (configuration not stated)	1.56%	
CCCCOc1ccc(CN2C(=O)C(=O)c3cc(Br)cc(C)c32)cc1OC	-26.4%	
COc1ccc(N2C(=O)NC(NS(=O)(=O)c3ccc(Cl)cc3)(C(F)(F)F)C2=O)cc1 (configuration not stated)	-4.66%	
CCOC(=O)c1c(C)n(S(=O)(=O)c2ccc(C)cc2C)c2ccc(NS(=O)(=O)c3ccc(C)cc3C)cc12		1.58 µM (active)
CCCN1C(=O)C(O)(CC(=O)c2ccc(CC)cc2)c2cc(Br)ccc21 (configuration not stated)	2.6%	
CCOc1ccc(NC(=O)CSc2c3c(nc4ccccc24)CCCC3)cc1	1.83%	

SMILES	max response, negative = inhibition	Potency
CS(=O)(=O)c1ccc2nc(NC(=O)C3CCCCC3)sc2c1	6.38%	
Cc1ccccc1-c1nc2cc(NC(=O)c3cccc(OCCC(C)C)c3)ccc2o1	-8.64%	
C=C1c2cc(CC)ccc2NC(=O)N1c1ccc(C)cc1	-5.5%	
CCOC(=O)CSc1nnc(NC(=O)c2cccc(S(=O)(=O)N3CCCCC3)c2)s1		20 µM (active)
CC(=O)c1c(C)[nH]c(C(=O)OCC(=O)Nc2sc3c(c2C#N)CCCC3)c1C	11.6%	
COc1cccc(-n2c(=O)c3c(C)c(C(=O)N(C)C)sc3n(Cc3cccc(C)c3)c2=O)c1	-4.38%	
COCCNC(=O)COc1ccccc1C	-9.1%	
CCSc1nnc2c(n1)OC(c1ccc(OCC(=O)O)cc1)Nc1ccccc1-2 (configuration not stated)	-6.38%	
CCOC(=O)c1ccc(-c2ccc(/C=C(\C#N)C(=O)Nc3ccc(OCC)cc3)o2)cc1	-8.32%	
O=C(CSCc1cnn(-c2ccccc2)c1-n1cccc1)NCc1ccc(Cl)cc1	5.64%	
O=C(/C=C/c1ccccc1)c1ccccc1O	9.27% and -2.28%	
COc1cccc(NC(=O)CSc2cc(=O)n(C)c3ccc(Cl)cc23)c1	-14.5%	
Cc1cc(C)nc(N(C#N)CC(=O)Nc2ccccc2)n1	5.89%	
COc1cn(CC(=O)Nc2cccc(C)c2C)c(CN2CCCCC2)cc1=O	9%	
N#CC1=C(SCc2ccccc2)NC(=O)C(C#N)C12CCCC2 (configuration not stated)	-1.74%	
COc1cc(NC(=S)NCCSc2ccc(C)cc2)cc(OC)c1		0.251 µM (active)
CC(C)Nc1nc(N(c2ccccc2)c2ccccc2)nc(-n2ccnc2)n1	11.1%	
COc1ccc(-c2onc(C)c2C)cc1S(=O)(=O)NCC1CCN(Cc2cccc(F)c2)CC1	0.417%	
Cc1ccc(-n2c(C)cc(/C=N\NC(=O)CC(=O)NC(C)C)c2C)cc1	-4.29%	
Cc1ccc(CNC(=O)c2c(O)nc3c(C)cccn3c2=O)cc1	-9.77%	
COc1ccc(C2C(=O)N(C3CCCCCC3)CC(=O)N2CCc2ccc(Cl)cc2)cc1OC (configuration not stated)	10.9%	
O=C(CCCN1C(=O)/C(=C/c2ccco2)SC1=S)Nc1ccccc1	-9.58%	

SMILES	max response, negative = inhibition	Potency
Cc1nc2ccccn2c(=O)c1NC(=O)c1c(F)cccc1F	-1.01%	
COc1ccccc1-c1cc(C(=O)N2CCCCC2)no1	-9.93%	
Cc1ccccc1CSc1nc(-c2ccccc2)nc2c1Cc1c(CO)cnc(C)c1O2	-5.34%	
Nc1c(C(=O)NCc2ccccc2)nnn1Cc1cccc(Cl)c1	-27.5%	
CNC(=S)N/N=C/c1ccc(OCc2ccccc2)c(Br)c1		25.1 µM (active)
CNC(=S)NNC(=O)c1sccc1OCc1ccccc1	-0.842%	
Cc1ccc(Cl)cc1N(C)C(=O)Cn1nc(Cc2cccnc2)c2ccccc2c1=O	14.5%	
c1ccc2cc3c(NCCN4CCOCC4)ccnc3cc2c1		25.1 µM (active)
CC1=C(C(=O)N2CCN(c3cccc(C(F)(F)F)c3)CC2)C2(CCCCC2)OC1=O	-13.5%	
O=C(CN1CCc2ccccc21)NC(c1ccccc1)c1ccccc1		25.1 µM (active)
Cc1ccc(Cn2c(C)c3cnn(CC(=O)NCc4ccccc4)c(=O)c3c2C)cc1	-6.45%	
CC(=O)Nc1ccc(NC(=O)CCCc2nc(-c3ccc(C(C)(C)C)cc3)no2)cc1	-10.5%	
O=C(O)Cc1ccc(-c2ccccc2)cc1	-11.7% and 9.66%	
CCCN(CCC)CCNC(=O)Cn1cnc2sc(C)c(S(=O)(=O)N3CCC(C)CC3)c2c1=O	-2.05%	
COc1ccc(Cn2c(C(=O)O)c(CNCCc3cccs3)c3ccc(OC)cc32)cc1	-3.19%	
CC1CCc2noc(NC(=O)c3ccc([N+](=O)[O-])cc3)c2C1 (configuration not stated)	3.94%	
O=C(NNc1c2ccccc2nc2ccccc12)c1cc2ccccc2cc1O		7.94 µM (active)
Cc1cc(C)cc(NC(=O)CCCc2nc(-c3ccccc3Cl)no2)c1	-8.67%	
Cc1ccc(C)c(CNC(=O)c2cc3ccccn3n2)c1	-9.01%	
Clc1ccc(-c2nnc(SCc3nc4ccccc4s3)o2)cc1	-6.5%	

Source: PubChem BioAssay AID1476 (National Center for Advancing Translational Sciences (NCATS), 2009)
